Screening results deposited in PubChem BioAssay by several laboratories.
An excerpt weighted towards active compounds, which were near 27% of everything screened.
CYP2C19 activ: cytochrome P450 2C19 (human) activation; P33261; recombinant CYP2C19, luciferin-H EGE luminescence; hits give high values; 0 = fully inhibited enzyme, 1 = untreated enzyme; activation factor at 5 µM; 96,000 tested, under 10 active;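 active means activation factor of at least 2 at 5 µM in the primary screen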;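 further: 0 = wells with 2.5 mM tranylcypromine and 1 = vehicle-only wells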
CYP2C19 inh: blocks human cytochrome P450 2C19 | P33261 | CYP2C19 Supersomes, luciferin-H EGE luminescence, 30 min | inhibition, % at 5 µM | 21% of 96,000 active | AID 778;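 active means CYP2C19 inhibition above a set limit at 5 µM in the primary screen, cut at about 50% in these data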;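 further: plate controls were negative control wells for no effect and 2.5 mM tranylcypromine positive control for full effect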
CYP2C9 inhib: human CYP2C9 inhibition; P11712; CYP2C9 Supersomes, luciferin-H conversion, luminescence; inhibition, % at 5 µM; 20% of 96,000 active; AID 777;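 active means blocking of liver enzyme CYP2C9 beyond about 50% at 5 µM, limit read from the data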
Target sequence (P11712 whole entry, looked up): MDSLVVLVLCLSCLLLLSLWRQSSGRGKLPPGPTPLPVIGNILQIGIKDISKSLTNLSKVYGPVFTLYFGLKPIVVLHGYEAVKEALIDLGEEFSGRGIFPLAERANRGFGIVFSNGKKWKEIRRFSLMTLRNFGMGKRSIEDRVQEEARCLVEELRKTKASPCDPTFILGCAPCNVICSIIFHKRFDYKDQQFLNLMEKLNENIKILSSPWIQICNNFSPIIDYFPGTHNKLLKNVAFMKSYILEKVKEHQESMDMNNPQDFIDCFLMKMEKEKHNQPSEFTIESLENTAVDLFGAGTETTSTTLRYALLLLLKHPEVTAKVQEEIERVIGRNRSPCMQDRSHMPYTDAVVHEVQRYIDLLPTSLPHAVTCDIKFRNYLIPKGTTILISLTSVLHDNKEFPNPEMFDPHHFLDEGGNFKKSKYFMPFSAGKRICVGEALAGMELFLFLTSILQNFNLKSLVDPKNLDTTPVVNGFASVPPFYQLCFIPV
Cav3 T inh: inhibitors of human Cav3.2 T-type calcium channel; O95180; B-score at 10 µM; AID 449739; 4% of 100,000 active; Cav3.2-expressing cells, Fluo-4 calcium fluorescence FDSS; hits give low values;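 active means single-dose well whose peak fluorescence ratio is a statistical outlier from its plate by either plate-standardised score or position-corrected B-score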
CYP2C9 act: CYP2C9 (human) activation | 1.4% of 96,000 active | activation factor at 5 µM | AID 1024 | recombinant CYP2C9, luciferin-H conversion, luminescence; hits give high values; factor 1 = untreated enzyme, 0 = blocked;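 active means activation factor of 2 or more for CYP2C9 at a 5 µM dose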;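 further: 0 = sulfaphenazole-blocked wells and 1 = vehicle-only wells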
* = called active by the depositor; x = no result shown.

SMILES	CYP2C19 activ	CYP2C19 inh	CYP2C9 inhib	Cav3 T inh	CYP2C9 act
COc1cc(S(=O)(=O)NCCCN2CCOCC2)ccc1Cl	0.3	75*	-141	1.6	2.4*
Clc1ccccc1OCc1nnc(-c2ccccc2Br)o1	0.8	18	-110	-0.098	2.1*
O=C(CCCNS(=O)(=O)c1ccccc1)NCc1ccco1	1.1	-13	-18	-0.26	1.2
CCn1cc(C2=NOC(C(=O)Nc3ccccc3C(=O)OC)C2)c(C)n1 (centres undefined)	0.8	24	-148	0.26	2.5*
CCn1c(=O)c(=O)[nH]c2cc(C(=O)N3CCN(c4ccccc4F)CC3)ccc21	1	-5	13	-0.27	0.9
O=S(=O)(c1ccccc1)c1ccc(NCc2ccco2)cc1	0.3	67*	-61	-0.7	1.6
CC1(C)NC(=O)N(CCCSc2ccc(Cl)cc2)C1=O	0.1	93*	62*	0.49	0.4
COc1cc(C(=O)NCCC(C)C)c([N+](=O)[O-])cc1OC	1	0	-14	0.64	1.1
CCN(CC)c1nc(C)c(C(C)=O)cc1C#N	0.5	54*	17	-0.2	0.8
COc1ccc(NC(=O)C2CCCN2S(=O)(=O)c2ccc3c(c2)CCC(=O)N3)cc1Cl (centres undefined)	1.1	-6	65*	0.57	0.3
CNC(=O)Nc1cccc(C(F)(F)F)c1	x	x	x	-1.1	x
Cc1ccc(OCC(=O)NCc2ccccn2)c(Br)c1	0.4	61*	-1	0.53	1
COc1ccc(NC(=S)NCCc2c[nH]c3ccc(OC)cc23)c(OC)c1	0.3	71*	62*	-1.2	0.4
COC(=O)C1=C(C)N(C)C(C)=C(C(=O)OC)C1c1ccc(F)c(Br)c1	0.4	65*	94*	-6.8*	0.1
O=C(NCC(c1cccs1)N1CCOCC1)c1ccc(Cl)s1 (centres undefined)	0.3	72*	54*	1.6	0.5
CC(C)CC(=O)Nc1ccccc1N1CCN(C(=O)c2ccccc2)CC1	0.2	77*	76*	0.54	0.2
Fc1ccc(N2CCN(C(c3cccs3)c3nnnn3C3CCCC3)CC2)cc1 (centres undefined)	0	96*	98*	-2.2	0
CC1CN(S(=O)(=O)c2cccc(C(=O)OCC(=O)Nc3ccc4c(c3)OCO4)c2)CC(C)O1 (centres undefined)	0.8	23	46	-2	0.5
OCCNc1nc(Nc2ccccc2O)nc(N2CCCC2)n1	x	x	x	0.74	x
CC(=O)Oc1ccc(-c2cc3c(OC(C)=O)cc(OC(C)=O)cc3oc2=O)cc1	x	x	x	-2	x
CCOC12NC(=O)CC(=O)N1C(c1ccccc1)=CS2 (centres undefined)	0.7	26	20	0.66	0.8
Cc1cc(C)nc(NS(=O)(=O)c2ccc(NC(=S)NC(=O)CC(C)C)cc2)n1	x	x	x	1.1	x
Cc1ccccc1NC(=S)NC(=O)CCc1ccccc1	0.7	32	40	-4*	0.6
NC(=O)CC(NC(=O)Cc1ccc(Br)cc1)c1ccc(NCc2ccc(F)cc2)c([N+](=O)[O-])c1 (centres undefined)	x	x	x	-0.76	x
O=C(NCC1CCCO1)C1CCC(CNS(=O)(=O)c2ccccc2)CC1 (centres undefined)	1.1	-9	-14	0.2	1.1
SMILES	CYP2C19 activ	CYP2C19 inh	CYP2C9 inhib	Cav3 T inh	CYP2C9 act
COC(=O)C(C#N)c1nc2ccccc2nc1N1CCCC1 (centres undefined)	0.7	30	40	-2.3	0.6
CCCCOCCCNC1=NCCCCC1	1	-1	0	0.88	1
Cn1c(SCc2c(Cl)cccc2Cl)nnc1-c1cccs1	0	98*	76*	0.014	0.2
CCN(C(=O)CN1CCN(c2ccc(OC)cc2)CC1)c1c(N)n(Cc2ccccc2)c(=O)[nH]c1=O	1.2	-16	-5	-0.6	1
CCSCCNC(=O)c1cc(-n2cnnc2)ccc1Cl	1.1	-11	-16	-1.5	1.2
O=C(NCc1ccc2c(c1)OCO2)c1ccc(=O)[nH]c1	1.2	-16	-1	0.31	1
CC(=O)NC1=NN(C(C)=O)C2(S1)C(=O)N(C(C)C)c1ccc(C)cc12 (centres undefined)	1.1	-9	-5	0.71	1.1
COc1ccc(NS(=O)(=O)c2ccc(NS(=O)(=O)c3ccc(C)cc3)cc2)nn1	1	-3	66*	x	0.3
C(=N\n1cnnc1)/c1ccc2c(c1)OCCO2	0.5	48	-12	-0.094	1.1
O=C(COc1ccc(S(=O)(=O)NC2CCCCC2)cc1)NCc1cccnc1	1.1	-10	30	-0.35	0.7
N#C/C(=C/c1ccc(N2CCCCCC2)o1)c1ccc(Cl)cc1	1	-1	2	-5.7*	1
COc1ccc(OC(C)C(=O)Nc2cccc(OC)c2)cc1 (centres undefined)	0.1	87*	75*	-0.92	0.3
CCCN(S(=O)(=O)c1ccc(OCC)cc1)S(=O)(=O)c1cccs1	0.7	30	41	0.27	0.6
Cc1ccc(NC(=O)O/N=C2\CCCCC2c2ccc([N+](=O)[O-])cc2[N+](=O)[O-])cc1 (centres undefined)	0.6	41	82*	x	0.2
Cc1cc(O)c(/C=N/Nc2ccccc2Cl)c(=O)o1	0.7	30	27	-0.041	0.7
COC(=O)c1sc(NC(=O)c2cc(-c3ccccc3)nc3ccccc23)c(C#N)c1C	0.9	8	64*	-1.4	0.4
CC(Nc1nc(N2CCCCC2)nc2ccccc12)c1ccccc1 (centres undefined)	0.6	35	41	-7*	0.6
CN1CCN(c2nc(-c3ccccn3)nc3ccccc23)CC1	1.3	-26	0	-0.004	1
Cc1ccc(CCC(=O)Nc2nccs2)o1	0.4	63*	18	-2.2	0.8
O=c1[nH]c(C(F)(F)F)nc2c1nnn2Cc1ccccc1F	1	3	31	-1.1	0.7
CC(C(=O)N1CCCc2ccccc21)N1CCN(S(=O)(=O)c2ccccc2F)CC1 (centres undefined)	0.5	46	32	0.35	0.7
O=C(CCSc1ccc(Cl)c(Cl)c1)NC12CC3CC(CC(C3)C1)C2	0.7	29	13	-5.9*	0.9
O=C(CCC1N=C2c3ccccc3N=C(SCc3ccc(Cl)cc3)N2C1=O)NCc1ccco1 (centres undefined)	0.6	36	77*	-2.5	0.2
CC(C)[C@@H]1NC(=O)c2cc([N+](=O)[O-])cc(I)c2NCCC[C@@H](C(N)=O)NC(=O)[C@H](CO)NC1=O	x	x	x	0.41	x
COc1ccc(CCN2C(=O)CC(C(N)=O)SC2=Nc2ccccc2)cc1OC (centres undefined)	0.3	68*	19	1	0.8
CCOC(=O)c1c(NC(=O)CN2C(=O)c3ccccc3C2=O)sc(Cc2ccc3c(c2)OCO3)c1C	x	x	x	-1	x
COCCNC(=O)C(c1ccc(C)o1)N(C(=O)c1snc(C(N)=O)c1N)c1cc(C)cc(C)c1 (centres undefined)	0.3	66*	56*	-0.75	0.4
